# Data: PubChem BioAssay AID540332 (The Scripps Research Institute Molecular Screening Center, 2011)
# A number with no mark means an inactive call. The rule behind the calls is not given here.
# Tested on: Phorbol Ester
# Assay: selectivity profile across receptors and CYP450s – biochemical, Ricerca HitProfilingScreen, CYP450, set 2, selectivity assay for S1P4 agonist project, profiling panel (AID 540332)
# Details: at 30 µM; hits give high values
structure (smiles),measurement,value
COCCN=C1S/C(=C\c2cc(C)n(-c3ccc(F)cc3F)c2C)C(=O)N1C,inhibition,2%
